Test results from PubChem BioAssay (NCI).
Compounds without any hit were thinned out: in the full panel of roughly 83,000, 20% have a hit.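 Cell lines were cultured in 96-well plates, exposed to a single compound concentration, and assessed for percent growth 48 hours later.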 The source made the active and inactive calls. The calls were made as follows: active = growth percent below 10; inactive = the rest.

Key:
Assay in all cases: NCI-60 one-dose screen, 48 h (100 = growth as untreated, 0 = no growth, -100 = all killed)
Conditions in all cases: 10 µM unless noted
HCT-15 colon = test system: HCT-15 colon
HT29 colon = test system: HT29 colon
SNB-75 CNS = test system: SNB-75 CNS
SNB-19 CNS = test system: SNB-19 CNS
U251 CNS = test system: U251 CNS
PC-3 prostate = test system: PC-3 prostate
SK-MEL-5 melanoma = test system: SK-MEL-5 melanoma
UACC-62 melanoma = test system: UACC-62 melanoma
LOX IMVI melanoma = test system: LOX IMVI melanoma
SK-MEL-28 melanoma = test system: SK-MEL-28 melanoma

Measured: growth

O=C(NCCN1CCOCC1)c1cncnc1Nc1ccc2c(ccn2Cc2ccccn2)c1
inactive: HCT-15 colon 105% | HT29 colon 102% | SNB-75 CNS 82.4% | SNB-19 CNS 95.5% | U251 CNS 99.7% | PC-3 prostate 101% | SK-MEL-5 melanoma 101% | UACC-62 melanoma 94.6% | LOX IMVI melanoma 101% | SK-MEL-28 melanoma 108%

O=C(Nc1ccc(Cl)cc1)C1=NCCCCN1
inactive: HCT-15 colon 55.4% | HT29 colon 89.6% | SNB-75 CNS 95.6% | SNB-19 CNS 101% | U251 CNS 90.9% | PC-3 prostate 73% | SK-MEL-5 melanoma 93.6% | UACC-62 melanoma 45.1% | LOX IMVI melanoma 30.5% | SK-MEL-28 melanoma 111%

NC(=O)[C@@H]1Cc2ccccc2CN1C(=O)c1ccc2c(c1)Cc1ccccc1-2
active: UACC-62 melanoma -36.9%
inactive: HCT-15 colon 74.6% | HT29 colon 89.1% | SNB-75 CNS 85.7% | SNB-19 CNS 86.7% | U251 CNS 83% | PC-3 prostate 61.9% | SK-MEL-5 melanoma 46.6% | LOX IMVI melanoma 90.8% | SK-MEL-28 melanoma 116%

O=C(COc1ccc(/C=C2\Oc3ccccc3C2=O)cc1)Nc1nccs1
inactive: HCT-15 colon 104% | HT29 colon 107% | SNB-75 CNS 51.3% | SNB-19 CNS 102% | U251 CNS 90.9% | PC-3 prostate 78.7% | SK-MEL-5 melanoma 105% | UACC-62 melanoma 90.6% | LOX IMVI melanoma 85.1% | SK-MEL-28 melanoma 129%

CCOC(=O)C#Cc1c(CC(=O)OCC)nnn1[C@H]1O[C@@H](CO)[C@@H]2OC(C)(C)O[C@@H]21
inactive: HT29 colon 29.2% | SNB-75 CNS 76.4% | SNB-19 CNS 97.7% | U251 CNS 96.9% | PC-3 prostate 89.4% | SK-MEL-5 melanoma 97.2% | UACC-62 melanoma 84.8% | LOX IMVI melanoma 47.3% | SK-MEL-28 melanoma 86.6%
active: HCT-15 colon -12.8%

CC(C)(C)n1cc(-c2ccnc(NCCNS(=O)(=O)c3ccc(C(F)(F)F)cc3)c2)c(-c2ccccc2)n1
inactive: HCT-15 colon 75.6% | HT29 colon 53.7% | SNB-75 CNS 80.9% | SNB-19 CNS 101% | U251 CNS 75.4% | PC-3 prostate 65.8% | SK-MEL-5 melanoma 80.7% | UACC-62 melanoma 80.9% | LOX IMVI melanoma 93.1% | SK-MEL-28 melanoma 100%

CC1=C2[C@@H](CC1)[C@]1(C)O[C@@](C(C)C)(C[C@H]1OC(=O)CO)[C@H]2OC(=O)CCCc1ccccc1
inactive: HCT-15 colon 65.7% | HT29 colon 72.1% | SNB-75 CNS 90.8% | SNB-19 CNS 92.5% | U251 CNS 74.5% | PC-3 prostate 26.9% | SK-MEL-5 melanoma 66.8% | UACC-62 melanoma 40.2% | LOX IMVI melanoma 52.3% | SK-MEL-28 melanoma 90.2%

COc1cccc(-c2nn(-c3ccccc3)cc2-c2ccnc(-c3cccnc3)c2)c1
inactive: HCT-15 colon 89.6% | HT29 colon 96.7% | SNB-75 CNS 93% | SNB-19 CNS 97.6% | U251 CNS 104% | PC-3 prostate 70.6% | SK-MEL-5 melanoma 81.2% | UACC-62 melanoma 86.6% | LOX IMVI melanoma 87.4% | SK-MEL-28 melanoma 100%

CCOC(=O)c1c(N)sc2cc(O)ccc12
inactive: HCT-15 colon 97.1% | HT29 colon 104% | SNB-75 CNS 86.7% | SNB-19 CNS 106% | U251 CNS 98.9% | PC-3 prostate 103% | SK-MEL-5 melanoma 104% | UACC-62 melanoma 92.3% | LOX IMVI melanoma 96.5% | SK-MEL-28 melanoma 92.7%

Cc1cc2c(C(C)C)c(O)c(O)c(/C=N/O)c2c(O)c1-c1c(C)cc2c(C(C)C)c(O)c(O)c(/C=N/O)c2c1O
inactive: HCT-15 colon 29.3% | SNB-75 CNS 80.3% | SNB-19 CNS 30.4% | PC-3 prostate 27.9% | SK-MEL-5 melanoma 16.3% | SK-MEL-28 melanoma 19.8%
active: HT29 colon 1.38% | U251 CNS 1.13% | UACC-62 melanoma 9.12% | LOX IMVI melanoma -22.9%

CCOC(=O)c1cc(C(=O)c2cc(OC)cc(OC)c2)n2ncccc12
active: HT29 colon 7.23%
inactive: HCT-15 colon 21.5% | SNB-75 CNS 23.5% | SNB-19 CNS 47.1% | U251 CNS 24.7% | PC-3 prostate 36.2% | SK-MEL-5 melanoma 26% | UACC-62 melanoma 26.2% | LOX IMVI melanoma 39.7% | SK-MEL-28 melanoma 71.2%

Oc1ccc(C2OCCO2)c2cccnc12
inactive: HCT-15 colon 32% | HT29 colon 78.3% | SNB-75 CNS 80.6% | SNB-19 CNS 64.4% | U251 CNS 27.4% | PC-3 prostate 32% | SK-MEL-5 melanoma 48.4% | UACC-62 melanoma 51.4% | LOX IMVI melanoma 38.4% | SK-MEL-28 melanoma 63.4%

N#C/C(=C\c1cccc2cnccc12)N1N=NC2C=CC=CC21 (stereo not given)
active: SNB-75 CNS 7.27%
inactive: HCT-15 colon 13.5% | HT29 colon 12.7% | SNB-19 CNS 66% | U251 CNS 70.6% | PC-3 prostate 47.9% | SK-MEL-5 melanoma 46.4% | UACC-62 melanoma 37.1% | LOX IMVI melanoma 11.7% | SK-MEL-28 melanoma 43.8%

COC(=O)c1sc(-c2ccc(C)cc2)cc1O
inactive: HCT-15 colon 101% | HT29 colon 108% | SNB-75 CNS 105% | SNB-19 CNS 101% | U251 CNS 96.5% | PC-3 prostate 102% | SK-MEL-5 melanoma 103% | UACC-62 melanoma 97.1% | LOX IMVI melanoma 101% | SK-MEL-28 melanoma 113%

CCCN1C(=O)N(CCC)C2C1NC(=S)N2/N=C/C=C/c1ccccc1OC (stereo not given)
inactive: HCT-15 colon 19.3% | SNB-19 CNS 24.6% | U251 CNS 11.9% | PC-3 prostate 28.7% | SK-MEL-5 melanoma 26.9% | UACC-62 melanoma 28.5% | LOX IMVI melanoma 41% | SK-MEL-28 melanoma 50%
active: HT29 colon 2.43% | SNB-75 CNS -17.4%

C=C(C)[C@@H]1CC[C@]2(COCCCNCCCN)CC[C@]3(C)[C@H](CC[C@@H]4[C@@]5(C)CC[C@H](OCCCN)C(C)(C)[C@@H]5CC[C@]43C)[C@@H]12
active: HCT-15 colon -88.4% | HT29 colon -79.7% | SNB-19 CNS -78.3% | U251 CNS -94.3% | PC-3 prostate -10% | UACC-62 melanoma -88.1% | LOX IMVI melanoma -93.8%
inactive: SNB-75 CNS 10.1% | SK-MEL-5 melanoma 67.2% | SK-MEL-28 melanoma 16.1%

COC(CCP(=O)(c1ccccc1)c1ccccc1)(C(=O)c1ccccc1)c1ccccc1 (stereo not given)
active: PC-3 prostate -46.2%
inactive: HCT-15 colon 52.6% | HT29 colon 57.5% | SNB-75 CNS 84.9% | SNB-19 CNS 71.6% | U251 CNS 71.3% | SK-MEL-5 melanoma 34.3% | UACC-62 melanoma 53.8% | LOX IMVI melanoma 64.6% | SK-MEL-28 melanoma 89.1%

O=C(/C=C/c1cccc([N+](=O)[O-])c1)c1ccc(Nc2nc(Nc3ccc(F)cc3)nc(Nc3ccc(Cl)cc3)n2)cc1
inactive: HCT-15 colon 83.9% | HT29 colon 88% | SNB-75 CNS 106% | SNB-19 CNS 100% | U251 CNS 81.1% | PC-3 prostate 88.5% | SK-MEL-5 melanoma 87.6% | UACC-62 melanoma 93.9% | LOX IMVI melanoma 84.2% | SK-MEL-28 melanoma 97.1%

COc1ccc(S(=O)(=O)N(C)c2oc(-c3ccc(Cl)cc3)nc2C#N)cc1
inactive: HCT-15 colon 44.3% | HT29 colon 65.9% | SNB-75 CNS 65.1% | SNB-19 CNS 81% | U251 CNS 81.1% | PC-3 prostate 87.4% | SK-MEL-5 melanoma 86.1% | UACC-62 melanoma 59.1% | LOX IMVI melanoma 71.9% | SK-MEL-28 melanoma 84.4%

O=C(O)CCCN1C(=O)CSC1=S
inactive: HCT-15 colon 94.3% | HT29 colon 108% | SNB-75 CNS 85.6% | SNB-19 CNS 102% | U251 CNS 108% | PC-3 prostate 95.3% | SK-MEL-5 melanoma 101% | UACC-62 melanoma 96.2% | LOX IMVI melanoma 94.7% | SK-MEL-28 melanoma 105%

COc1ccc2c(O)cc3c(c2c1)[C@H](CCl)CN3C(=O)c1cc2cc(NC(=O)CCN3CCOCC3)ccc2[se]1
active: HCT-15 colon 0% | HT29 colon -39.8% | SNB-75 CNS -87.8% | SNB-19 CNS -76.2% | U251 CNS -85.7% | SK-MEL-5 melanoma -85.9% | UACC-62 melanoma -76.4% | LOX IMVI melanoma -62.5% | SK-MEL-28 melanoma -58.7%
inactive: PC-3 prostate 74.1%

O=[N+]([O-])c1ccc(N/N=C\c2cc(Cl)ccc2O)nc1
active: SK-MEL-5 melanoma 4.09%
inactive: HCT-15 colon 26% | HT29 colon 50.9% | SNB-75 CNS 70.1% | SNB-19 CNS 44.8% | U251 CNS 33% | PC-3 prostate 24.5% | UACC-62 melanoma 11.2% | LOX IMVI melanoma 22.6% | SK-MEL-28 melanoma 55.3%

CC(=O)[C@H]1CC[C@]2(C)[C@@H]1CC[C@@H]1[C@@]3(C)C/C(=C/c4cccnc4)C(=O)C(C)(C)[C@@H]3CC[C@]12C
inactive: HCT-15 colon 54.4% | HT29 colon 57.1% | SNB-75 CNS 106% | SNB-19 CNS 87.1% | U251 CNS 60.7% | PC-3 prostate 26.9% | SK-MEL-5 melanoma 38.9% | UACC-62 melanoma 59.9% | LOX IMVI melanoma 87.6% | SK-MEL-28 melanoma 94.9%

COc1ccccc1NC(=O)n1c(=O)cc(C)c2ccc(O)cc21
inactive: HCT-15 colon 104% | HT29 colon 106% | SNB-75 CNS 101% | SNB-19 CNS 106% | U251 CNS 106% | PC-3 prostate 99.9% | SK-MEL-5 melanoma 98.3% | UACC-62 melanoma 100% | LOX IMVI melanoma 105% | SK-MEL-28 melanoma 113%

CCOC(=O)CC1C(CNC(=O)NC)OC(n2cnc3c(NC(=O)Nc4ccccc4)ncnc32)C1O[Si](C)(C)C(C)(C)C (stereo not given)
inactive: HCT-15 colon 55.7% | HT29 colon 27% | SNB-75 CNS 63.4% | SNB-19 CNS 93.9% | U251 CNS 34% | PC-3 prostate 47% | SK-MEL-5 melanoma 58.3% | UACC-62 melanoma 80.4% | LOX IMVI melanoma 50.5% | SK-MEL-28 melanoma 83.9%

Cc1ccc(C2=Nc3c(N)nc(N)nc3NC(c3cccc(Nc4ccnc5cc(C(F)(F)F)ccc45)c3)C2)cc1 (stereo not given)
active: HT29 colon 1.9% | SNB-75 CNS 7.55% | LOX IMVI melanoma -2.42%
inactive: HCT-15 colon 15.2% | SNB-19 CNS 34.4% | U251 CNS 12.8% | PC-3 prostate 16.5% | SK-MEL-5 melanoma 17.6% | UACC-62 melanoma 40.8% | SK-MEL-28 melanoma 66.8%
